This passage reports outcome and AC50 results from PubChem BioAssay (EPA / NIEHS).

For orientation: AC50 means the concentration giving half of the maximal activity seen.

Read-out in experiment [1]: Nuclear factor erythroid 2-related factor 2 (Homo sapiens) (UniProt Q16236)
The experiment is described as follows: LTEA_HepaRG_NFE2L2: Life Technologies and Expression Analysis (LTEA) Assay for Nuclear factor erythroid 2-related factor 2 (NFE2L2) Transcription Factor using HepaRG (AID 2283527).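 Note: TaqMan qRT-PCR transcript level normalised to ACTB GAPDH and POLR2A housekeeping genes.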 The following applies: mRNA level, 48 h; actives raise or lower the signal. The procedure, abridged: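 Differentiated human HepaRG cells in serum-free induction medium were exposed for 48 h to eight concentrations (top 100 uM, half-log dilutions, 0.5% DMSO), in duplicate. NFE2L2 mRNA was quantified by TaqMan qRT-PCR, normalized to ACTB, GAPDH and POLR2A, with bidirectional fitting versus DMSO.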

Read-out in experiment [2]: succinate dehydrogenase complex iron sulfur subunit B (SDHB), SDHB (gene 6390)
As to the kind of experiment: LTEA_HepaRG_SDHB: Life Technologies and Expression Analysis (LTEA) Assay for succinate dehydrogenase complex iron sulfur subunit B (SDHB) using HepaRG (AID 2283528). Conditions: mRNA level, 48 h; actives raise or lower the signal. The procedure, abridged:
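HepaRG cells (~100,000/well, plated 48 h) exposed in duplicate for 48 h in serum-free induction medium to 8-point half-log series from 100 uM in 0.5% DMSO; mRNA by qRT-PCR normalised to ACTB, GAPDH, POLR2A; bidirectional fit versus DMSO.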

Read-out in experiment [3]: Signal transducer and activator of transcription 3 (Homo sapiens) (UniProt P40763)
As to the kind of experiment: LTEA_HepaRG_STAT3: Life Technologies and Expression Analysis (LTEA) Assay for Signal transducer and activator of transcription (STAT3) using HepaRG (AID 2283529). Conditions: mRNA level, 48 h; actives raise or lower the signal. In outline:
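Differentiated human HepaRG cells in serum-free induction medium were exposed in duplicate for 48 h to eight half-log concentrations up to 100 uM in 0.5% DMSO. STAT3 mRNA was quantified by TaqMan qRT-PCR, normalized to ACTB, GAPDH and POLR2A, and fitted bidirectionally against DMSO.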

Read-out in experiment [4]: solute carrier (SLCO1B1), SLCO1B1 (gene 10599)
The experiment is described as follows: LTEA_HepaRG_SLCO1B1: Life Technologies and Expression Analysis (LTEA) Assay for solute carrier (SLCO1B1) using HepaRG (AID 2283530). The following applies: mRNA level, 48 h; actives raise or lower the signal. In outline:
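Gain or loss of SLCO1B1 mRNA is fitted against the 0.5% DMSO vehicle in human HepaRG liver cells treated 48 h at up to 100 uM in half-log steps. Expression comes from qRT-PCR normalized to endogenous controls.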

Read-out in experiment [5]: Transforming Growth Factor (TGFA), TGFA (gene 7039)
The experiment is described as follows: LTEA_HepaRG_TGFA: Life Technologies and Expression Analysis (LTEA) Assay for Transforming Growth Factor (TGFA) using HepaRG (AID 2283532). The following applies: mRNA level, 48 h; actives raise or lower the signal. The procedure, abridged:
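Differentiated human HepaRG cells, plated 48 h then switched to serum-free induction medium, were exposed in duplicate for 48 h to 8-point half-log series from 100 uM in 0.5% DMSO. TGFA mRNA measured by qRT-PCR, normalized to ACTB/GAPDH/POLR2A, bidirectional fit versus DMSO.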

Read-out in experiment [6]: Transforming Growth Factor (TGFB1), TGFB1 (gene 7040)
The experiment is described as follows: LTEA_HepaRG_TGFB1: Life Technologies and Expression Analysis (LTEA) Assay for Transforming Growth Factor (TGFB1) Transporter using HepaRG (AID 2283533). Conditions: mRNA level, 48 h; actives raise or lower the signal. In outline: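 Expression change of TGFB1 in human HepaRG cells is measured after a 48 h chemical exposure, up to 100 uM in 0.5% DMSO vehicle. Curves are fitted in both directions relative to the DMSO baseline.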

Read-out in another experiment: TIMP1, TIMP1 (gene 7076)
As to the kind of experiment: LTEA_HepaRG_TIMP1: Life Technologies and Expression Analysis (LTEA) Assay for TIMP1 using HepaRG (AID 2283534). The following applies: mRNA level, 48 h; actives raise or lower the signal. In outline:
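We dosed human liver HepaRG cultures for 48 hours with up to 100 uM test chemical and measured TIMP1 expression by qRT-PCR. Activity in either direction is fitted relative to the 0.5% DMSO vehicle.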

Read-out in experiment [7]: Tumor necrosis factor receptor 1 (TNFRSF1A), TNFRSF1A (gene 7132)
The experiment is described as follows: LTEA_HepaRG_TNFRSF1A: Life Technologies and Expression Analysis (LTEA) Assay for Tumor necrosis factor receptor 1 (TNFRSF1A) using HepaRG (AID 2283535). Conditions: mRNA level, 48 h; actives raise or lower the signal. The procedure, abridged:
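Expression of TNFRSF1A in human HepaRG liver cells was measured by qRT-PCR 48 h after chemical dosing (maximum 100 uM). Bidirectional curve fitting used 0.5% DMSO as baseline.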

Read-out in experiment [8]: Cellular tumor antigen p53 (Homo sapiens) (UniProt P04637)
The experiment is described as follows: LTEA_HepaRG_TP53: Life Technologies and Expression Analysis (LTEA) Assay for Tumor Protein P53 (TP53) using HepaRG (AID 2283537). Conditions: mRNA level, 48 h; actives raise or lower the signal. In outline: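 Differentiated HepaRG cells in serum-free induction medium exposed 48 h in duplicate to 8 half-log concentrations, top 100 uM, 0.5% DMSO. TP53 mRNA by TaqMan qRT-PCR (Fluidigm), normalized to ACTB, GAPDH, POLR2A; fitted bidirectionally versus DMSO.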

Read-out in experiment [9]: UDP glucuronosyltransferase (UGT1A1), UGT1A1 (gene 54658)
As to the kind of experiment: LTEA_HepaRG_UGT1A1: Life Technologies and Expression Analysis (LTEA) Assay for UDP glucuronosyltransferase (UGT1A1) using HepaRG (AID 2283538). The following applies: mRNA level, 48 h; actives raise or lower the signal. The procedure, abridged: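 HepaRG cells, 0.5% DMSO vehicle, 48 h exposure in serum-free induction medium to 8-point half-log series topping at 100 uM, in duplicate. UGT1A1 mRNA by Fluidigm qRT-PCR, normalized to ACTB/GAPDH/POLR2A; bidirectional fit versus DMSO.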

Read-out in experiment [10]: UDP glucuronosyltransferase (UGT1A6), UGT1A6 (gene 54578)
As to the kind of experiment: LTEA_HepaRG_UGT1A6: Life Technologies and Expression Analysis (LTEA) Assay for UDP glucuronosyltransferase (UGT1A6) using HepaRG (AID 2283539). The following applies: mRNA level, 48 h; actives raise or lower the signal. In outline:
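Endpoint is UGT1A6 transcript induction or loss in a human liver cell line, quantified by TaqMan qRT-PCR 48 h after dosing. Concentrations ran from 100 uM downward in half-log steps in 0.5% DMSO; activity was fitted in both directions versus vehicle.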

Read-out in experiment [11]: X-box binding protein 1 (XBP1), XBP1 (gene 7494)
The experiment is described as follows: LTEA_HepaRG_XBP1: Life Technologies and Expression Analysis (LTEA) Assay for X-box binding protein 1 (XBP1) using HepaRG (AID 2283540). The following applies: mRNA level, 48 h; actives raise or lower the signal. In outline:
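Human HepaRG monolayers receive test chemical for 48 h across an eight-point half-log series starting at 100 uM. XBP1 mRNA gain or loss is scored against DMSO by qRT-PCR.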

Experiment [12] in a line: LTEA_HepaRG_LDH_cytotoxicity: Cytotoxicity Assessment in the Life Technologies and Expression Analysis (LTEA) Assay (AID 2283563; active = hit-call score of the fitted dose curve at least 0.9, where 1 is the maximum). In outline: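 Human HepaRG hepatic cells are treated with test chemicals for 48 h at up to 100 uM in 0.5% DMSO. Cytotoxicity is scored from medium LDH against the vehicle control.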
Experiment [13] is described as follows: ATG_XTT_Cytotoxicity: Cytotoxicity Assessment in the Attagene TRANS-FACTORIAL HepG2 Assay (AID 2283584; active = hit-call score of the fitted dose curve at least 0.9, where 1 is the maximum). The procedure, abridged:
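Transfect HepG2 with GAL4-UAS reporter units, dose compound, incubate 24 h, then measure viable cell number by XTT. Fit concentration response against DMSO baseline.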

Experiment [14] has as its target Cellular tumor antigen p53 (Homo sapiens) (UniProt P04637). As to the kind of experiment: TOX21_p53_BLA_p2_ratio: Tox21 HCT-116 p53 Agonism Beta-lactamase Assay, Ratio, Phase 2 (AID 2283592; active = hit-call score of the fitted dose curve at least 0.9, where 1 is the maximum). The procedure, abridged: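 An inducible beta-lactamase reporter in HCT116 cells signals p53 pathway activation. After 16 h chemical exposure at 37C, cells load CCF4-AM substrate for 2 h at room temperature; activity is the cleaved/uncleaved emission ratio relative to DMSO.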

A short description of experiment [15]: TOX21_p53_BLA_p3_viability: Viability Assessment in the Tox21 HCT-116 p53 Agonism Beta-lactamase Assay, Phase 3 (AID 2283593; active = hit-call score of the fitted dose curve at least 0.9, where 1 is the maximum;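 note: cells exposed to compound for 16 h before reading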). The procedure, abridged:
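HCT-116 cells (4000/well) rested 5 h at 37C, then got DMSO compounds by pin tool (217-fold dilution) for 16 h at 37C, 5% CO2. After the bla read, CellTiter-Glo was added and luminescence read at 30 min, room temperature.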

The target of experiment [16] is Cellular tumor antigen p53 (Homo sapiens) (UniProt P04637). As to the kind of experiment: TOX21_p53_BLA_p3_ratio: Tox21 HCT-116 p53 Agonism Beta-lactamase Assay, Ratio, Phase 3 (AID 2283596; active = hit-call score of the fitted dose curve at least 0.9, where 1 is the maximum). The procedure, abridged: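 HCT116 p53-bla cells (4000/well) given compound in DMSO (217-fold dilution) after 5 h, incubated 16 h at 37C. CCF4-AM substrate 2 h at room temperature; 460/530 nm emission ratio, gain fitted against DMSO.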

Read-out in experiment [17]: sulfotransferase 2A1 (SULT2A1), SULT2A1 (gene 6822)
As to the kind of experiment: LTEA_HepaRG_SULT2A1: Life Technologies and Expression Analysis (LTEA) Assay for sulfotransferase 2A1 (SULT2A1) using HepaRG (AID 2283531). The following applies: mRNA level, 48 h; actives raise or lower the signal. In outline: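 Cells were plated and cultured 48 h, switched to serum-free induction medium, then dosed in duplicate for 48 h (8 concentrations, max 100 uM). RNA was isolated and SULT2A1 expression measured by qRT-PCR; gain or loss of signal fitted relative to DMSO.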

Read-out in experiment [18]: Thyroid Hormone Responsive (THRSP), THRSP (gene 7069)
The experiment is described as follows: LTEA_HepaRG_THRSP: Life Technologies and Expression Analysis (LTEA) Assay for Thyroid Hormone Responsive (THRSP) using HepaRG (AID 2283536). Conditions: mRNA level, 48 h; actives raise or lower the signal. In outline: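 Differentiated human HepaRG cells were exposed in duplicate for 48 h in serum-free induction medium to eight concentrations (top 100 uM, half-log steps, 0.5% DMSO). Expression was quantified by TaqMan qRT-PCR, normalized to ACTB, GAPDH and POLR2A, with bidirectional fitting against DMSO.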

Experiment [19] in a line: TOX21_p53_BLA_p2_viability: Viability Assessment in the Tox21 HCT-116 p53 Agonism Beta-lactamase Assay, Phase 2 (AID 2283591; active = hit-call score of the fitted dose curve at least 0.9, where 1 is the maximum;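 note: compound exposure lasted 16 h at 37 °C; actives lower the ATP signal meaning cytotoxicity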). In outline: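 HCT-116 p53-bla cells (4000/well) rested 5 h at 37C, then received compounds in DMSO (217-fold dilution) for 16 h at 37C, 5% CO2. After the CCF4 read, CellTiter-Glo was added; ATP luminescence was read after 30 min at room temperature.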

The structures appear in SMILES notation. Records with an inconclusive call do not appear. Activity calls are given as the source filed them. Rule for the calls, unless noted: active = hit-call score of the fitted dose curve at least 0.9, where 1 is the maximum; inactive = score below 0.9.

Signal transducer and activator of transcription 3 (Homo sapiens), sequence (P40763 whole entry, looked up): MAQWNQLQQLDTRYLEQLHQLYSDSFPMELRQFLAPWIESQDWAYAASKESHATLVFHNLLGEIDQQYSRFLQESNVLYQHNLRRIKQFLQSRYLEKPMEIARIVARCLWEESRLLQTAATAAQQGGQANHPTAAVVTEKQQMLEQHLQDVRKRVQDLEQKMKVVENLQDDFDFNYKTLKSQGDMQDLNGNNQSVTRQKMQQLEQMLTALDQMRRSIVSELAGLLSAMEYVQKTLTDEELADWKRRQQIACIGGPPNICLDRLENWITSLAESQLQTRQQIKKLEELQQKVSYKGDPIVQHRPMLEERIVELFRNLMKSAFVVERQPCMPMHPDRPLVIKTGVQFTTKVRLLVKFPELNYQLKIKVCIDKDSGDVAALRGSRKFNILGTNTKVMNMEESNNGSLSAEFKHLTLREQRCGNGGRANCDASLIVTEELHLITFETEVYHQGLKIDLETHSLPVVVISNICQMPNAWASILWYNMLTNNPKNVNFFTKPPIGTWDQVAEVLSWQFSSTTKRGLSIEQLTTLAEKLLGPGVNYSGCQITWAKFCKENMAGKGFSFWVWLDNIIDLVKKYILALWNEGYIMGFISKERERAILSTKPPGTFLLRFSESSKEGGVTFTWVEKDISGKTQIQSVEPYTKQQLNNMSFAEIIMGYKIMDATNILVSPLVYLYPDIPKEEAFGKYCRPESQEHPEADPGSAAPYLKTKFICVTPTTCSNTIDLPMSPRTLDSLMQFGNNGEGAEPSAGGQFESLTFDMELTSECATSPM
Cellular tumor antigen p53 (Homo sapiens), sequence (P04637 whole entry, looked up): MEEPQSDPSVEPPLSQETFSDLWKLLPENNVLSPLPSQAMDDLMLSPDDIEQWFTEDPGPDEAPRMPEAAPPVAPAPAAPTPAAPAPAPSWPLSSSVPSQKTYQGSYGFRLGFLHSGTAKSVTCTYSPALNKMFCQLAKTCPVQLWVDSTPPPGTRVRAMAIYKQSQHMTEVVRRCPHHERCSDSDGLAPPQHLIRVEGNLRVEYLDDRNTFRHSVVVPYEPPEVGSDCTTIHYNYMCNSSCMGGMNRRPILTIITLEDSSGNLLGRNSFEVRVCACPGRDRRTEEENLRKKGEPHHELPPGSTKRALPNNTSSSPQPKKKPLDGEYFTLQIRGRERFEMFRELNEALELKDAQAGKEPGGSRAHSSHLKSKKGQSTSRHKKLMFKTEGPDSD
Nuclear factor erythroid 2-related factor 2 (Homo sapiens), sequence (Q16236 whole entry, looked up): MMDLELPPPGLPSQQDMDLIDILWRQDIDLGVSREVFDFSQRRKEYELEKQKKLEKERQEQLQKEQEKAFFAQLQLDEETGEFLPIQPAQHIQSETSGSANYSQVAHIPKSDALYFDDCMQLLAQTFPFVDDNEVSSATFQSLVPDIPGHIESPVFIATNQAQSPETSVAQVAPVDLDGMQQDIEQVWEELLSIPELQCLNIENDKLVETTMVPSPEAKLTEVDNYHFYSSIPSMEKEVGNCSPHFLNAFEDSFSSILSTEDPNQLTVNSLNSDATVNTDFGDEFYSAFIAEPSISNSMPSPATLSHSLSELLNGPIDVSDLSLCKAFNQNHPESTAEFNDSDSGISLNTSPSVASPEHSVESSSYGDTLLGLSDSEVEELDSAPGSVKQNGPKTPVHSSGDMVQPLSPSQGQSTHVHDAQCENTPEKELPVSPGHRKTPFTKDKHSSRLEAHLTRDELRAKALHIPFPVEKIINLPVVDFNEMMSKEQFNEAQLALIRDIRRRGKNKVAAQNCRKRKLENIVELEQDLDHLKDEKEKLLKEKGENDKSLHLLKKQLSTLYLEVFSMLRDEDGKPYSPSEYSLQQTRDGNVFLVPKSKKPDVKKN

As for `CCCC[C@H]1CN(CC2CCOCC2)C(=O)OC12CCN(C1(C)CCN(C(=O)c3c(C)ncnc3C)CC1)CC2`, the call in [1], in [2], in experiment [3], in experiment [4], in [5] and in [6] was inactive. In addition, the outcome is “inactive” with TIMP1, TIMP1 (gene 7076); “inactive” in [7]; “inactive” in experiment [8]; “inactive” in experiment [9]; “inactive” in experiment [10]; “inactive” in [11]. Moreover, the result in experiment [12], in experiment [13], in [14], in experiment [15] and in [16] was inactive.
As for `C/C=C/C=C/C(=O)O`, the result in experiment [1], in experiment [2], in experiment [3], in [4], in experiment [5] and in experiment [6] was inactive. The outcome with TIMP1, TIMP1 (gene 7076) was “inactive”; in experiment [7], “inactive”; in [10], “inactive”; in experiment [11], “inactive”; in experiment [12], “inactive”. Also, in experiment [9], the AC50 was 0.171 µM (active).
Take `Cc1cc(Cc2ccc(N)c(C)c2)ccc1N`: the molecule was classed as inactive in [1], in experiment [3], in [4], in experiment [17], in [5] and in experiment [6]. Also, the outcome in the experiment with TIMP1, TIMP1 (gene 7076) is “inactive”; in experiment [7], “inactive”; in [18] it was “inactive”; in experiment [8], “inactive”; in [10], “inactive”; in experiment [11], “inactive”. Besides, the result in [12], in experiment [19], in experiment [14], in [15] and in [16] was inactive. Moreover, in experiment [9], the AC50 was 28.1 µM (active).
Take `CC(C)c1cccc(C(C)C)c1NC(=O)NS(=O)(=O)c1cc(C(C)(C)O)co1`: the outcome in experiment [1], in experiment [3], in [4], in experiment [17], in experiment [5] and in experiment [6] was inactive. For the same molecule, the outcome with TIMP1, TIMP1 (gene 7076) is “inactive”; in experiment [7] it was “inactive”; in experiment [8], “inactive”; in [9] it was “inactive”; in [10], “inactive”; in [11] it was “inactive”. Moreover, the molecule was called inactive in experiment [12].
